Measurements from publication PMC5700166.

biological target: T1, GST-Ap-NF-kB RHD (Exaiptasia pallida (Aiptasia), UniProt A0A913YAJ5 2-422); assay: protein-binding microarray (PBM); PBM: ~300 nM protein, 6 mM HEPES pH 7.8, 80 mM KCl, 0.5 mM EDTA, 0.5 mM EGTA, 6% glycerol, 35 ng/ul poly-dIdC, 1% milk, 1 h, room temperature; Ap Aiptasia and Nv Nematostella (sea anemones) / Co Capsaspora / Aq Amphimedon (sponge) / Dm Drosophila / Hu human; RHD is the Rel homology domain; high values mean tight binding; details: dsDNA, one strand shown
T1 sequence: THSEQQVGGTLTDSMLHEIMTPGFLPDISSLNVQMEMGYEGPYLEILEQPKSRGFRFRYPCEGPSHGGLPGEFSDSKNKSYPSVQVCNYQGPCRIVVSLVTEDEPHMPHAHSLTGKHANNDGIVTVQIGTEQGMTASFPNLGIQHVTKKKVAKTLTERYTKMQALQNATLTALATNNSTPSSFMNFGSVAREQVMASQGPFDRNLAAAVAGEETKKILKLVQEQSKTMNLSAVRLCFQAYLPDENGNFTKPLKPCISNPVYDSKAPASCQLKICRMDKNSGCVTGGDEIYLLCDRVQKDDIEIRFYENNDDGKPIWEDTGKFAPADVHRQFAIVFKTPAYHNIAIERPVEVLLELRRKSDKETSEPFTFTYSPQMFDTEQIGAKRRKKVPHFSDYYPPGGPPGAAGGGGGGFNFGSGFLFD

| Sequence | binding signal [z-score] |
| --- | --- |
| CCGATTAACATCAAAAGTCCCCGTGATGTTAATCGGGTCTTGATTCGCTTGACGCTGCTG | 8.32 |
| CCGATTAACATCACACTACCCCCTGATGTTAATCGGGTCTTGATTCGCTTGACGCTGCTG | 4.66 |
| CCGATTAACATCAAAGTCTCCCCTGATGTTAATCGGGTCTTGATTCGCTTGACGCTGCTG | 5.38 |
| CCGATTAACATCACCAACCCCCCTGATGTTAATCGGGTCTTGATTCGCTTGACGCTGCTG | 5.65 |
| CCGATTAACATCAGCTAATTCCCTGATGTTAATCGGGTCTTGATTCGCTTGACGCTGCTG | 1.96 |
| CCGATTAACATCAGACTTTTCCCTGATGTTAATCGGGTCTTGATTCGCTTGACGCTGCTG | 2.88 |
| CCGATTAACATCAAAAATCCCAATGATGTTAATCGGGTCTTGATTCGCTTGACGCTGCTG | 2.79 |
| CCGATTAACATCAAATTCCCCCTTGATGTTAATCGGGTCTTGATTCGCTTGACGCTGCTG | 9.34 |
| CCGATTAACATCAAAAAATACCCTGATGTTAATCGGGTCTTGATTCGCTTGACGCTGCTG | 6.17 |
| CCGATTAACATCAAAATACCCCCTGATGTTAATCGGGTCTTGATTCGCTTGACGCTGCTG | 9.02 |
| CCGATTAACATCAGGACCTCCCCTGATGTTAATCGGGTCTTGATTCGCTTGACGCTGCTG | 5.62 |
| CCGATTAACATCAGGGGATTCACTGATGTTAATCGGGTCTTGATTCGCTTGACGCTGCTG | 7.47 |
| CCGATTAACATCAGGGAATGCCCTGATGTTAATCGGGTCTTGATTCGCTTGACGCTGCTG | 5.58 |
| CCGATTAACATCAGAAGATCCCCTGATGTTAATCGGGTCTTGATTCGCTTGACGCTGCTG | 7.16 |
| CCGATTAACATCAGAATTCCCCCTGATGTTAATCGGGTCTTGATTCGCTTGACGCTGCTG | 10.1 |
| CCGATTAACATCAAAAGATCCCCTGATGTTAATCGGGTCTTGATTCGCTTGACGCTGCTG | 8.32 |
| CCGATTAACATCACGGAACCCCCTGATGTTAATCGGGTCTTGATTCGCTTGACGCTGCTG | 7.51 |
| CCGATTAACATCAGGGGGATAAATGATGTTAATCGGGTCTTGATTCGCTTGACGCTGCTG | 5.25 |
| CCGATTAACATCAATCTTTCCCCTGATGTTAATCGGGTCTTGATTCGCTTGACGCTGCTG | 5.5 |
| CCGATTAACATCAAAAGTCCCCTTGATGTTAATCGGGTCTTGATTCGCTTGACGCTGCTG | 8.69 |

| Sequence | binding signal [z-score] |
| --- | --- |
| CCGATTAACATCAAGTCCCCCCATGATGTTAATCGGGTCTTGATTCGCTTGACGCTGCTG | 5.62 |
| CCGATTAACATCAATCACCCCCCTGATGTTAATCGGGTCTTGATTCGCTTGACGCTGCTG | 4.05 |
| CCGATTAACATCAAAGCATCCCCTGATGTTAATCGGGTCTTGATTCGCTTGACGCTGCTG | 4.67 |
| CCGATTAACATCAAGGGGGTACTTGATGTTAATCGGGTCTTGATTCGCTTGACGCTGCTG | 4.81 |
| CCGATTAACATCAGGGGAATCCATGATGTTAATCGGGTCTTGATTCGCTTGACGCTGCTG | 8.88 |
| CCGATTAACATCAAGAATCCCCTTGATGTTAATCGGGTCTTGATTCGCTTGACGCTGCTG | 7.94 |
| CCGATTAACATCAAATATTCCCCTGATGTTAATCGGGTCTTGATTCGCTTGACGCTGCTG | 8.25 |
| CCGATTAACATCAGGGAAAGCACTGATGTTAATCGGGTCTTGATTCGCTTGACGCTGCTG | 3.61 |
| CCGATTAACATCACACATTCCCCTGATGTTAATCGGGTCTTGATTCGCTTGACGCTGCTG | 6.52 |
| CCGATTAACATCACATATTCCCCTGATGTTAATCGGGTCTTGATTCGCTTGACGCTGCTG | 7.49 |
| CCGATTAACATCAAGGATTCCCCTGATGTTAATCGGGTCTTGATTCGCTTGACGCTGCTG | 9.7 |
| CCGATTAACATCAAAAAGACCCCTGATGTTAATCGGGTCTTGATTCGCTTGACGCTGCTG | 4.67 |
| CCGATTAACATCAATTCCCCCCATGATGTTAATCGGGTCTTGATTCGCTTGACGCTGCTG | 7.01 |
| CCGATTAACATCAGGGGAGTACCTGATGTTAATCGGGTCTTGATTCGCTTGACGCTGCTG | 7.52 |
| CCGATTAACATCAGGGGGAAACCTGATGTTAATCGGGTCTTGATTCGCTTGACGCTGCTG | 8.24 |
| CCGATTAACATCAGGACAGCCCCTGATGTTAATCGGGTCTTGATTCGCTTGACGCTGCTG | 3.75 |
| CCGATTAACATCACAAGTTTCCCTGATGTTAATCGGGTCTTGATTCGCTTGACGCTGCTG | 4.14 |
| CCGATTAACATCAGGGAATCTTATGATGTTAATCGGGTCTTGATTCGCTTGACGCTGCTG | 3.7 |
| CCGATTAACATCAGGGGATGTTATGATGTTAATCGGGTCTTGATTCGCTTGACGCTGCTG | 5.57 |
| CCGATTAACATCAAATAAGTCCCTGATGTTAATCGGGTCTTGATTCGCTTGACGCTGCTG | 4.69 |

biological target: T2, GST-Nv-NF-kB (Cys allele) (Nematostella vectensis, UniProt E5G601 2-411); assay: as above; details: dsDNA, one strand shown
T2 sequence: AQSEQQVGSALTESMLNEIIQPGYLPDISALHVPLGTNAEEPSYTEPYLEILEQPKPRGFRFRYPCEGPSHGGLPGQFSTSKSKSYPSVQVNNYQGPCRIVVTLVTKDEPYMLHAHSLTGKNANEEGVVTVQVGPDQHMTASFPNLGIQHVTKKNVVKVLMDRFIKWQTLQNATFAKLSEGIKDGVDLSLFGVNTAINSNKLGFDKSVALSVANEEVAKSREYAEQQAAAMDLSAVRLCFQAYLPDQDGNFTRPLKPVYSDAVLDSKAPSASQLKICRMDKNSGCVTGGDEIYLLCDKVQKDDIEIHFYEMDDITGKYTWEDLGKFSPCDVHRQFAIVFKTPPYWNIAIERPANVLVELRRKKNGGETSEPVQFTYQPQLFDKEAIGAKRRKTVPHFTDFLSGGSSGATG

| Sequence | binding signal [z-score] |
| --- | --- |
| CCGATTAACATCAAAAGTCCCCGTGATGTTAATCGGGTCTTGATTCGCTTGACGCTGCTG | 8.18 |
| CCGATTAACATCACACTACCCCCTGATGTTAATCGGGTCTTGATTCGCTTGACGCTGCTG | 2.12 |
| CCGATTAACATCAAAGTCTCCCCTGATGTTAATCGGGTCTTGATTCGCTTGACGCTGCTG | 4.52 |
| CCGATTAACATCACCAACCCCCCTGATGTTAATCGGGTCTTGATTCGCTTGACGCTGCTG | 3.47 |
| CCGATTAACATCAGCTAATTCCCTGATGTTAATCGGGTCTTGATTCGCTTGACGCTGCTG | 3.33 |
| CCGATTAACATCAGACTTTTCCCTGATGTTAATCGGGTCTTGATTCGCTTGACGCTGCTG | 4.94 |
| CCGATTAACATCAAAAATCCCAATGATGTTAATCGGGTCTTGATTCGCTTGACGCTGCTG | 3.4 |
| CCGATTAACATCAAATTCCCCCTTGATGTTAATCGGGTCTTGATTCGCTTGACGCTGCTG | 10.3 |
| CCGATTAACATCAAAAAATACCCTGATGTTAATCGGGTCTTGATTCGCTTGACGCTGCTG | 9.78 |
| CCGATTAACATCAAAATACCCCCTGATGTTAATCGGGTCTTGATTCGCTTGACGCTGCTG | 7.56 |
| CCGATTAACATCAGGACCTCCCCTGATGTTAATCGGGTCTTGATTCGCTTGACGCTGCTG | 4.17 |
| CCGATTAACATCAGGGGATTCACTGATGTTAATCGGGTCTTGATTCGCTTGACGCTGCTG | 7.31 |
| CCGATTAACATCAGGGAATGCCCTGATGTTAATCGGGTCTTGATTCGCTTGACGCTGCTG | 7.18 |
| CCGATTAACATCAGAAGATCCCCTGATGTTAATCGGGTCTTGATTCGCTTGACGCTGCTG | 6.92 |
| CCGATTAACATCAGAATTCCCCCTGATGTTAATCGGGTCTTGATTCGCTTGACGCTGCTG | 11.8 |
| CCGATTAACATCAAAAGATCCCCTGATGTTAATCGGGTCTTGATTCGCTTGACGCTGCTG | 8.42 |
| CCGATTAACATCACGGAACCCCCTGATGTTAATCGGGTCTTGATTCGCTTGACGCTGCTG | 4.89 |
| CCGATTAACATCAGGGGGATAAATGATGTTAATCGGGTCTTGATTCGCTTGACGCTGCTG | 5.54 |
| CCGATTAACATCAATCTTTCCCCTGATGTTAATCGGGTCTTGATTCGCTTGACGCTGCTG | 7.61 |
| CCGATTAACATCAAAAGTCCCCTTGATGTTAATCGGGTCTTGATTCGCTTGACGCTGCTG | 9.23 |

| Sequence | binding signal [z-score] |
| --- | --- |
| CCGATTAACATCAAGTCCCCCCATGATGTTAATCGGGTCTTGATTCGCTTGACGCTGCTG | 4.07 |
| CCGATTAACATCAATCACCCCCCTGATGTTAATCGGGTCTTGATTCGCTTGACGCTGCTG | 4.27 |
| CCGATTAACATCAAAGCATCCCCTGATGTTAATCGGGTCTTGATTCGCTTGACGCTGCTG | 5.06 |
| CCGATTAACATCAAGGGGGTACTTGATGTTAATCGGGTCTTGATTCGCTTGACGCTGCTG | 3.89 |
| CCGATTAACATCAGGGGAATCCATGATGTTAATCGGGTCTTGATTCGCTTGACGCTGCTG | 9.29 |
| CCGATTAACATCAAGAATCCCCTTGATGTTAATCGGGTCTTGATTCGCTTGACGCTGCTG | 9.47 |
| CCGATTAACATCAAATATTCCCCTGATGTTAATCGGGTCTTGATTCGCTTGACGCTGCTG | 10.7 |
| CCGATTAACATCAGGGAAAGCACTGATGTTAATCGGGTCTTGATTCGCTTGACGCTGCTG | 4.73 |
| CCGATTAACATCACACATTCCCCTGATGTTAATCGGGTCTTGATTCGCTTGACGCTGCTG | 7.88 |
| CCGATTAACATCACATATTCCCCTGATGTTAATCGGGTCTTGATTCGCTTGACGCTGCTG | 8.81 |
| CCGATTAACATCAAGGATTCCCCTGATGTTAATCGGGTCTTGATTCGCTTGACGCTGCTG | 10.5 |
| CCGATTAACATCAAAAAGACCCCTGATGTTAATCGGGTCTTGATTCGCTTGACGCTGCTG | 4.44 |
| CCGATTAACATCAATTCCCCCCATGATGTTAATCGGGTCTTGATTCGCTTGACGCTGCTG | 7.06 |
| CCGATTAACATCAGGGGAGTACCTGATGTTAATCGGGTCTTGATTCGCTTGACGCTGCTG | 5.33 |
| CCGATTAACATCAGGGGGAAACCTGATGTTAATCGGGTCTTGATTCGCTTGACGCTGCTG | 8.06 |
| CCGATTAACATCAGGACAGCCCCTGATGTTAATCGGGTCTTGATTCGCTTGACGCTGCTG | 5.09 |
| CCGATTAACATCACAAGTTTCCCTGATGTTAATCGGGTCTTGATTCGCTTGACGCTGCTG | 5.33 |
| CCGATTAACATCAGGGAATCTTATGATGTTAATCGGGTCTTGATTCGCTTGACGCTGCTG | 4.66 |
| CCGATTAACATCAGGGGATGTTATGATGTTAATCGGGTCTTGATTCGCTTGACGCTGCTG | 6.43 |
| CCGATTAACATCAAATAAGTCCCTGATGTTAATCGGGTCTTGATTCGCTTGACGCTGCTG | 6.71 |
